This passage reports H1.0 immunofluorescence intensity results from the supplement of paper PMC7156485.

Structures are written as SMILES. Values joined by “and” are separate entries in the source; they are usually repeats but may differ in a detail not shown here. Equal values may be shown once.
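Note: TDF is a line of transformed human dermal fibroblasts of mesenchymal origin.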

The test system of the experiment is HCC1569. Kind of experiment: H1.0 immunofluorescence intensity relative to DMSO (% of DMSO); higher = stronger H1.0 induction, active = 140 or more. Conditions: concentration: 10 µM; 24 h. The method, boiled down:
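After 24 h at 37 °C with compounds at 10 µM, in triplicate, HCC1569 and TDF cells were fixed with 3.7% formaldehyde. Immunostaining used a rabbit anti-H1.0 antibody and an AlexaFluor 647 secondary, with DAPI, and six fields per well were imaged at ×10. H1.0 nuclear intensity or cell number is presented as percent of the plate control, from the median of replicates, with HCC1569 values smoothed for positional effects.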
As to `COc1cc(-c2oc3cc(O)ccc3c(=O)c2O)ccc1O` [Geraldol], the H1.0 immunofluorescence intensity was 99.4 (inactive).
To `COc1ccc(-c2nn3c(-c4ccccn4)nnc3s2)cc1OC` belongs 111 (inactive); to `CN1CCN(CC(=O)N2c3ccccc3C(=O)Nc3cccnc32)CC1.Cl.Cl` [Pirenzepine.2HCl], 106 (inactive).
Turning to `Cc1c(C)c2c(c(C)c1O)CCC(C)(COc1ccc(CC3SC(=O)NC3=O)cc1)O2` (stereo unspecified) [Troglitazone], the H1.0 immunofluorescence intensity is 103 (inactive).
To `Cc1ccc(S(=O)(=O)NC(=O)NN2CC3CCCC3C2)cc1` (stereo unspecified) [Gliclazide] belongs 114 (inactive); to `O=C(O)c1ccccc1Nc1cccc(OCc2ccc3ccccc3n2)c1`, 106 (inactive); to `CCOP(=O)(OCC)C(=Cc1cc(C(C)(C)C)c(O)c(C(C)(C)C)c1)P(=O)(OCC)OCC`, 124 (inactive).
Next, `Cn1c(=O)c2[nH]c(-c3ccc(S(=O)(=O)O)cc3)nc2n(C)c1=O` [8-(p-Sulfophenyl)theophylline]: 89 (inactive).
`CCCCCC=CCC=CCCCCCCCCCCC(=O)O` [12(Z), 15(Z)-Heneicosadienoic acid]: the H1.0 immunofluorescence intensity was 105 (inactive).
Regarding `C=CC1CN2CCC1CC2C(O)c1ccnc2ccc(OC)cc12.C=CC1CN2CCC1CC2C(O)c1ccnc2ccc(OC)cc12.O=S(=O)(O)O` (stereo unspecified) [Quinine sulfate], the H1.0 immunofluorescence intensity was 100 (inactive).
On to `CCCC1=C(c2ccc(O)cc2)N(c2ccc(O)cc2)NC1=C1C=CC(=O)C=C1` [1,3,5-tris(4-hydroxyphenyl)-4-propyl-1H-pyrazole], for which the H1.0 immunofluorescence intensity is 99.1 (inactive).
Next, `COc1cc2nc(N3CCN(C(=O)C4COc5ccccc5O4)CC3)nc(N)c2cc1OC` (stereo unspecified) [Doxazosin]: 113 (inactive); `C=C1C(=O)C23C(O)C1CCC2C12COC3(O)C(O)C1C(C)(C)CCC2O` (stereo unspecified) [Rubescensin A]: 100 (inactive); `O=C(O)Cc1c[nH]c2ccc(O)cc12` [(5-hydroxy-3H-indol-3-yl)acetic acid]: 103 (inactive).
To `c1ccc(-c2[nH]ncc2-c2ccnc3ccccc23)nc1` [TGF-b RI Kinase Inhibitor] belongs 110 (inactive).
To `O=NN(CCCl)C(=O)NC1CCCCC1` [Lomustine] belongs 99.7 (inactive).
As to `CCCCCC(=O)c1c(O)c(Cl)c(OC)c(Cl)c1O` [1-(3,5-dichloro-2,6-dihydroxy-4-methoxyphenyl)-1-hexanone], the H1.0 immunofluorescence intensity was 120 (inactive).
To `CSc1nc2ccc3nc(NC(=O)C(c4ccccc4)c4ccccc4)sc3c2s1` belongs 94 (inactive); to `CC(C)NCC(O)c1ccc2ccccc2c1.Cl` (stereo unspecified) [Pronethalol.HCl], 102 (inactive).
To `CCCCCCCCCCOCCC(=O)O` [4-Oxatetradecanoic acid] belongs 103 (inactive).
For `CN1CCN(C2=Nc3cc(F)ccc3Cc3ccccc32)CC1` [Fluperlapine], the H1.0 immunofluorescence intensity is 118 (inactive).
To `CC(C)NCC(O)c1ccc(O)c(O)c1.Cl` (single isomer, unassigned; (-)) [(-)-Isoproterenol hydrochloride] belongs 93.8 (inactive); to `N#Cc1c(NC(=O)c2cccc3ccccc23)sc2c1CCCC2` [JNK Inhibitor IX], 170 (active).
As to `COc1cc2c(Nc3ccc(NC(=O)c4ccccc4)cc3)ncnc2cc1OCCCN1CCOCC1`, the H1.0 immunofluorescence intensity was 151 (active).
Next, `C[C@H]1C[C@H]2[C@@H]3CCC4=CC(=O)C=C[C@]4(C)[C@@]3(F)[C@@H](O)C[C@]2(C)[C@@]1(O)C(=O)COP(=O)([O-])[O-].[Na+].[Na+]`: 111 (inactive); `O=C(O)c1ccc(-c2c[nH]c3ncc(-c4ccccc4)cc23)cc1C1CCCC1`: 152 (active) and 146 (active).
